Results as given in PubChem BioAssay (NCI).
About 79,000 compounds went through this panel and 15% of them were active in at least one assay; those are over-represented in the sample as a whole. The source made the active and inactive calls. Cut-off read from the data, not from the text of the source: active = growth inhibition above about 70%; inactive = the rest.

Key:
[1] = NCI Yeast Anticancer Drug Screen. Data for the rad52 strain (AID 147);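 note: 0% = growth of vehicle-treated control cultures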; conditions: S. cerevisiae rad52 mutant growth inhibition, stronger effect = higher value
Outline: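 Yeast strain carrying a DNA damage repair alteration was exposed to test compounds. Growth inhibition was measured relative to vehicle-treated controls.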

[2] = NCI Yeast Anticancer Drug Screen. Data for the rad50EPP+ strain (AID 151);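 note: 0% = growth of vehicle-treated control cultures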; conditions: S. cerevisiae rad50 mutant strain, stronger effect = higher value
Outline: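 Yeast strain carrying rad50 alteration (rad50EPP+) exposed to compounds; growth inhibition measured relative to vehicle-treated controls.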

[3] = NCI Yeast Anticancer Drug Screen. Data for the mgt1 strain (AID 153); conditions: S. cerevisiae mgt1 mutant growth inhibition, stronger effect = higher value
Outline: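 Yeast mgt1 strain (DNA repair/cell-cycle alteration panel) exposed to compounds; growth inhibition measured relative to vehicle-treated controls.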

[4] = NCI Yeast Anticancer Drug Screen. Data for the rad50 strain (AID 155);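 note: 0% = growth of vehicle-only cultures of the same strain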; conditions: S. cerevisiae rad50 strain growth inhibition, stronger effect = higher value
Outline: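 Readout: growth inhibition relative to vehicle-treated cultures. Compound exposure was carried out in a genetically defined yeast strain deficient in DNA damage repair.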

[5] = NCI Yeast Anticancer Drug Screen. Data for the mec2-1 strain (AID 157); conditions: S. cerevisiae mec2-1 strain, stronger effect = higher value
Outline: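 mec2-1 yeast strain, carrying an alteration in DNA damage repair or cell cycle control, was exposed to compounds; growth inhibition was measured relative to vehicle-treated controls.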

[6] = NCI Yeast Anticancer Drug Screen. Data for the sgs1 mgt1 strain (AID 161);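 note: 0% = growth of cultures given vehicle only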; conditions: S. cerevisiae sgs1 mgt1 strain, stronger effect = higher value
Outline: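 Growth of a repair-deficient yeast mutant was monitored after compound treatment and expressed as inhibition relative to vehicle-treated cultures.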

[7] = NCI Yeast Anticancer Drug Screen. Data for the CLN2oe strain (AID 163);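 note: 0% = growth of vehicle-only control cultures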; conditions: S. cerevisiae CLN2oe strain, stronger effect = higher value
Outline: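 Yeast cells carrying a defined cell-cycle control alteration were exposed to test compounds. Growth inhibition was scored against vehicle-treated control cultures.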

[8] = NCI Yeast Anticancer Drug Screen. Data for the cln2 rad14 strain (AID 165);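 note: 0% = growth equal to vehicle treated cultures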; conditions: S. cerevisiae cln2 rad14 strain, stronger effect = higher value
Outline: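 Yeast carrying cln2 and rad14 alterations (cell cycle control and DNA damage repair) were exposed to compounds. Growth inhibition was measured against vehicle-treated controls.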

[9] = NCI Yeast Anticancer Drug Screen. Data for the bub3 strain (AID 167); conditions: S. cerevisiae bub3 mutant strain, stronger effect = higher value
Outline: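 Readout: yeast growth inhibition, expressed relative to vehicle-only wells. The test organism is a mutant strain from a panel with lesions in DNA repair or checkpoint genes.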

[10] = NCI Yeast Anticancer Drug Screen. Data for the wt2 strain (AID 169);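 note: 0% = growth of vehicle-treated yeast cultures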; conditions: S. cerevisiae wt2 strain growth inhibition, stronger effect = higher value
Outline: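 Yeast cells were exposed to test compounds, and growth inhibition was measured relative to vehicle-treated controls.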

[11] = NCI Yeast Anticancer Drug Screen. Data for the mlh1 strain (AID 171);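 note: 0% = growth of vehicle-treated control cultures of the same strain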; conditions: S. cerevisiae mlh1 strain growth inhibition, stronger effect = higher value
Outline: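 Yeast carrying a defined genetic alteration in DNA damage repair or cell cycle control were exposed to test compounds. Growth inhibition was measured relative to vehicle-treated controls.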

[12] = NCI Yeast Anticancer Drug Screen. Data for the sgs1 strain (AID 173);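 note: 0% = growth of vehicle-only control cultures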; conditions: S. cerevisiae sgs1 mutant, stronger effect = higher value
Outline: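 Yeast mutant strains carrying defined defects in DNA damage repair or cell cycle control were exposed to test compounds. Growth inhibition was scored against vehicle-treated controls.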

[13] = NCI Yeast Anticancer Drug Screen. Data for the mlh1 rad18 strain (AID 175); conditions: S. cerevisiae mlh1 rad18 strain growth inhibition, stronger effect = higher value
Outline: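 Growth inhibition of the yeast strain was measured after compound exposure and expressed relative to vehicle-treated controls. The strain carries defined defects in DNA damage repair.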

[14] = NCI Yeast Anticancer Drug Screen. Data for the rad18 strain (AID 177); conditions: S. cerevisiae rad18 mutant growth inhibition, stronger effect = higher value
Outline: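 Yeast carrying a defined DNA damage repair alteration were exposed to compounds. Growth inhibition was expressed relative to vehicle-treated controls.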

[15] = at 5.0 µM (retest, dose inferred, filed as 0.5)
[16] = at 50.0 µM (retest, dose inferred, filed as 5.0)

Measured: growth inhibition

CN(C)c1nc2sc3c(c2c(=O)o1)CCCC3
inactive: [1]; at 1.2 µM 2% | [1]; at 3.7 µM 5% | [1]; at 11.0 µM 6% | [1]; at 33.0 µM 26% | [1]; at 100.0 µM 36% | [2]; at 1.2 µM 13% | [2]; at 3.7 µM 14% | [2]; at 11.0 µM 21% | [2]; at 33.0 µM 23% | [2]; at 100.0 µM 22% | [3]; at 1.2 µM -5% | [3]; at 3.7 µM -7% | [3]; at 11.0 µM 0% | [3]; at 33.0 µM 16% | [3]; at 100.0 µM 31% | [4]; at 1.2 µM 3% | [4]; at 3.7 µM 6% | [4]; [15] -4% | [4]; at 11.0 µM -13% | [4]; at 33.0 µM 29% | [4]; [16] 43% | [4]; at 50.0 µM 68.9% | [4]; at 100.0 µM 45% | [5]; at 1.2 µM 1% | [5]; at 3.7 µM -1% | [5]; [15] -4% | [5]; at 11.0 µM 0% | [5]; at 33.0 µM 26% | [5]; [16] 29% | [5]; at 50.0 µM 27.9% | [5]; at 100.0 µM 39% | [6]; [15] -7% | [6]; [16] 19% | [6]; at 50.0 µM 54.3% | [7]; at 1.2 µM 1% | [7]; at 3.7 µM -1% | [7]; at 11.0 µM -2% | [7]; at 33.0 µM 26% | [7]; at 100.0 µM 40% | [8]; [15] 26% | [8]; [16] 13% | [8]; at 50.0 µM -6.65% | [9]; at 1.2 µM 27% | [9]; at 3.7 µM 39% | [9]; [15] 39% | [9]; at 11.0 µM 44% | [9]; at 33.0 µM 55% | [9]; at 100.0 µM 69% | [10]; at 1.2 µM -1% | [10]; at 3.7 µM 0% | [10]; at 11.0 µM 1% | [10]; at 33.0 µM 26% | [10]; at 100.0 µM 35% | [11]; at 1.2 µM -3% | [11]; at 3.7 µM -4% | [11]; at 11.0 µM -2% | [11]; at 33.0 µM 26% | [11]; at 100.0 µM 31% | [12]; at 1.2 µM -3% | [12]; at 3.7 µM -4% | [12]; at 11.0 µM -1% | [12]; at 33.0 µM 19% | [12]; at 100.0 µM 36% | [13]; [15] -9% | [13]; at 50.0 µM 50.6% | [14]; at 1.2 µM 0% | [14]; at 3.7 µM 1% | [14]; at 11.0 µM 3% | [14]; at 33.0 µM 18% | [14]; at 100.0 µM 48%
active: [9]; [16] 92% | [9]; at 50.0 µM 75.2% | [13]; [16] 90%
